Experimental data from article PMC4336329 (PLoS ONE, 2015).
Out of some 310,000 compounds screened, about 14,000 (4.5%) showed an effect of 50% or more. Effects have a minus sign here. Shown is part of a subset that was picked to be rich in strong results.

Biological target: human ether-à-go-go-related gene (hERG) potassium channel (human, UniProt Q12809)
Test: primary screen, population patch clamp on CHO cells stably expressing hERG; higher = less effect of the substance
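Also: peak tail current of the secondary pulse compared with the same well before compound.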

Sequence of human ether-à-go-go-related gene (hERG) potassium channel (Q12809 whole entry, looked up): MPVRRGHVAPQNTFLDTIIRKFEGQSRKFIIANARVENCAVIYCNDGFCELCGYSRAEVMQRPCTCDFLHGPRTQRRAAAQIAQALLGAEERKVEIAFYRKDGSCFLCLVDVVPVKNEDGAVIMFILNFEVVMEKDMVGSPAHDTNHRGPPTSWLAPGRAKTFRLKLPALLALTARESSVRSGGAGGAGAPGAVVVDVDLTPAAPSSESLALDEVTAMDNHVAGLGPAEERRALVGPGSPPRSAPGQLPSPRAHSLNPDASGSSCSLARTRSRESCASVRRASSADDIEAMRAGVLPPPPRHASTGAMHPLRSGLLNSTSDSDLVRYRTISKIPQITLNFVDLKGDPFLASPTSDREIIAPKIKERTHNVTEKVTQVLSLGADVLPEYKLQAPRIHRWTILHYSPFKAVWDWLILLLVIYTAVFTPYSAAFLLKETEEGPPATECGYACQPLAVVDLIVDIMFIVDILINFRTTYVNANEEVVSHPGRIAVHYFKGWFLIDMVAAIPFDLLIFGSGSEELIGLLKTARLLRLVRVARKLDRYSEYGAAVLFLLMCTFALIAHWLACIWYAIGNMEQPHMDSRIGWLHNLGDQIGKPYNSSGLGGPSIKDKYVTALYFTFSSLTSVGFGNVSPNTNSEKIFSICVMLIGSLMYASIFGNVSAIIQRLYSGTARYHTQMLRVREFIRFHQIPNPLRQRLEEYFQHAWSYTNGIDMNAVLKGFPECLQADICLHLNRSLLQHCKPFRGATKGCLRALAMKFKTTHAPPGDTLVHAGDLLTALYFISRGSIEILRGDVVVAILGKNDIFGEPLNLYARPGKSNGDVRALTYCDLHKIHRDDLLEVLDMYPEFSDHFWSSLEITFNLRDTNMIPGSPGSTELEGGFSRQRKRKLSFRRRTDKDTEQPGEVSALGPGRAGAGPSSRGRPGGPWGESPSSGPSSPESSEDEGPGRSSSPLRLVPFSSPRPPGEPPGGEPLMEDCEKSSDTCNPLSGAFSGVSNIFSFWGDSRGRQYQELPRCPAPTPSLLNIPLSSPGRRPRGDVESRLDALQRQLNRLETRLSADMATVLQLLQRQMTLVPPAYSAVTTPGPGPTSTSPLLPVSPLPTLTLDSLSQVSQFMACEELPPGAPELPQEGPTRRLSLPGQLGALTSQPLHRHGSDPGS

SMILES | hERG current change (%, negative = inhibition) at 10uM
CC1(C)CC(=O)C2=C(C1)NC(=O)CC2c1ccc(N(CCC#N)CCC#N)cc1 (stereo not shown) | 17.3%
CN1CCN(Cc2nc3ccccc3c(=O)n2Cc2nc(-c3ccc([N+](=O)[O-])cc3)cs2)CC1 | -73.8%
C=CCn1c(COc2ccc(Cl)cc2)nnc1SCC(=O)N1CC(=O)Nc2ccccc21 | -63.5%
CCN(CC)S(=O)(=O)c1cccc(NC(=O)CNC2CCCCCC2)c1.O=C(O)C(=O)O | -60.8%
CCCCNCC1C(Oc2ccc(Cl)cc2)C(=O)N1c1ccccc1C.Cl (stereo not shown) | -65.9%
C/C(=N/NC(=O)c1ccc(Br)o1)c1ccncc1 | 7.82%
CCOC(=O)CNC(=O)/C(=C\c1ccc(F)cc1)NC(=O)c1ccccc1 | -26.4%
Cc1ccc(S(=O)(=O)CC(=O)N2CCCCCC2)cc1 | 13.6%
Cc1ccc(OCC(=O)N2CCC3(CC2)CC(=O)c2ccccc2O3)cc1 | -73.3%
CCCCCCOc1ccc(/C(C)=N/NC2=NCCN2)cc1 | -19.9%
O=C(COC(=O)c1ccc(O)cc1O)NNC(=O)c1cccs1 | 6.45%
COc1ccc(CNC(=O)CCSCc2cccc(Cl)c2)cc1 | -17%
Cc1nn(Cc2n[nH]c(=S)n2Cc2ccccc2)c(C)c1Cl | 14%
CC1CCCCC1N1CCN(C(=O)c2cccc(F)c2)CC1.O=C(O)C(=O)O (stereo not shown) | -17.5%
COc1cccc2cc(-c3csc(NC(=O)CCC(=O)NCCCN4CCC(C)CC4)n3)c(=O)oc12 | -51.9%
O=C(CN1C(=O)NC2(CCc3ccccc32)C1=O)NCC(=O)Nc1ccc(F)cc1 (stereo not shown) | 1.09%
COc1ccc(CN2CCCC(C(=O)c3cccc(C(F)(F)F)c3)C2)cc1O (stereo not shown) | -62.2%
COc1ccc(/C=c2/sc3nc(-c4ccccc4)c(-c4ccccc4)n3c2=O)cc1 | -13.9%
O=C(CN(Cc1ccccc1)C(=O)c1ccc2c(c1)OCCO2)NCc1ccc2c(c1)OCO2 | -59%
COc1ccccc1-n1cc(CN2CCCC(CO)(Cc3cccc(Cl)c3)C2)cn1 (stereo not shown) | -49.5%
N=C1C(c2nc3ccccc3[nH]2)=C(O)CN1NC(=O)c1c[nH]c2ccccc12 | 17%
O=C(NCCc1c[nH]c2ccccc12)OCCSS(=O)(=O)[O-].[Na+] | 9.49%

SMILES | hERG current change (%, negative = inhibition) at 10uM
COc1ccc(OC)c(NC(=O)CSc2nnc(C)n2Cc2ccccc2)c1 | -23.5%
Cc1c(NC(=O)C2(C)CCCCC2)c(=O)n(-c2ccccc2)n1C | 6.22%
Cc1ccc(C(=O)C2(C)C3c4cc(Br)ccc4OC(=O)C32C(=O)c2ccco2)cc1 (stereo not shown) | 15.8%
CC(C)CC(=O)Nc1nnc(SCC(=O)NCc2ccc3c(c2)OCO3)s1 | 17.7%
CC1CC(C)CN(CCCn2c(=S)[nH]c3ccccc3c2=O)C1 (stereo not shown) | -53%
COc1ccc(Br)cc1/C(C)=N/NC1=NCCN1.Cl | -26.7%
CCOC(=O)Cn1nc(C)c(NC(=O)COc2ccc(C)c(C)c2)c1C | 12.2%
CN(C)S(=O)(=O)c1ccc(C(=O)OCC(=O)Nc2cccnc2Cl)cc1 | 1.64%
Cc1c(C(=O)NNC(=O)c2csc(N3CCOCC3)n2)oc2ccccc12 | -38.7%
Cc1c(C(=O)N2CCN(c3ccccc3)CC2)sc2ncnc(N3CCN(c4ccccn4)CC3)c12 | -35.1%
Cc1sc2nc(CN3CCCC3)nc(N3CCN(S(=O)(=O)c4ccccc4)CC3)c2c1C | -67%
CCn1c(SCC(=O)NC(C)(C)C)nnc1-c1ccoc1C | -18.5%
C/C(=N\NC(=O)c1cc(-c2cccc([N+](=O)[O-])c2)n[nH]1)c1ccc(F)cc1 | 8.28%
Cc1ccc(C(CNC(=O)Nc2ccc(Cl)cc2)N2CCN(C)CC2)cc1 (stereo not shown) | -76.8%
CCn1cc(C(=O)NCCCN2CCC(C)CC2)c(=O)c2cc(S(=O)(=O)N3CCOCC3)ccc21 | -17.1%
COc1ccc(NC(=O)c2cccnc2)cc1 | -11.1%
COc1ccc(N2CCC(CNC(=S)Nc3c(C)cccc3C)C2)cc1 (stereo not shown) | -4.72%
Cl.O=C(O)c1ccc(CNCc2ccccc2F)cc1 | 5.98%
Cc1ccc(-c2csc3ncn(CC(=O)N4CCOCC4)c(=O)c23)cc1C | -5.43%
CCCOC1CCCN(C(=O)c2cc(COc3ccc(-n4cncn4)cc3)on2)C1 (stereo not shown) | -79%
O=C(COC(=O)C1(c2ccc(Cl)cc2)CCCC1)N1CCc2ccccc21 | -1.16%
COc1ccc(-c2cc(C(F)(F)F)n3nc(C(=O)NCCCn4ccnc4)cc3n2)cc1 | -41%

SMILES | hERG current change (%, negative = inhibition) at 10uM
Cc1ccc(-n2c(SCC(=O)N3CCCCC3)nc(O)cc2=O)cc1 | 16.1%
O=C1CN(C(=O)c2ccccc2F)C(c2ccc(F)cc2)c2cc(Br)ccc2N1 (stereo not shown) | -23%
CCCSCCCNC(=O)Cn1cc2c(n1)CCC(C)C2 (stereo not shown) | -12.8%
O=C(CN1CCN(Cc2ccccc2)CC1)Nc1ccc(F)c(F)c1.O=C(O)C(=O)O | -57.1%
CSCC(=O)NC1CCCc2c1cnn2-c1ccc(C)c(C)c1 (stereo not shown) | -28%
NCC/C=C1/c2ccccc2CSc2ccccc21.O=C(O)/C=C\C(=O)O | -3.76%
CCN(CC)CCN(Cc1cc2cc(C)ccc2[nH]c1=O)C(=S)NCc1ccco1 | -43.4%
Cc1cc(C)n(CC(O)Cn2ccc3ccccc32)n1 (stereo not shown) | -12.5%
CCOC(=O)C1(CCCc2ccccc2)CCN(C2CCCC2)CC1 | -69.7%
O=C(COc1ncnc2ccccc12)Nc1ccc(S(=O)(=O)N2CCOCC2)cc1 | 9.94%
CC1CCN(C(=O)c2cccc(S(=O)(=O)N3CCN(c4ccccc4)CC3)c2)CC1 | 2.41%
CC(=O)NC(C)c1nc2ccccc2n1C(C)C (stereo not shown) | -10.2%
CCN1CCN(c2ccc(NC(=O)c3ccc(F)cc3)cc2Cl)CC1 | -75.6%
O=c1ccc2cc(S(=O)(=O)N3CCN(c4cc(Cl)ccc4Cl)CC3)ccc2o1 | -20.7%
Cn1c(SCc2ccccc2C#N)nnc1-c1ccncc1 | 7.11%
Nc1c(-c2ccccc2)cnn1-c1ccccc1 | 12%
CSc1cccc(NC(=O)c2ccccn2)c1 | 7.57%
CC(C)(C)NC(=O)Cn1c(=O)c(=O)n(Cc2ccccc2)c2ccc(Cl)cc21 | -0.233%
Cc1cc(C)n(-c2nc(NCCCN(C)C)c3c4c(sc3n2)CCCC4)n1 | -65.2%
CN(C)c1ccc(P(=O)(Nc2ccc([N+](=O)[O-])cc2)N2CCOCC2)c(NC(=O)c2cccs2)c1 (stereo not shown) | 16.9%
CN(CC(=O)Nc1ccc(Cl)c(C(F)(F)F)c1)Cc1cc(=O)n2ccsc2n1 | -82.8%
Cn1cnnc1Sc1cc(N2CCN(S(=O)(=O)c3ccccc3)CC2)ccc1[N+](=O)[O-] | -60.5%

SMILES | hERG current change (%, negative = inhibition) at 10uM
CCOC(=O)C1C(=O)C=C(c2ccc(C)cc2)CC1c1cccc([N+](=O)[O-])c1 (stereo not shown) | -4.88%
Cc1ccc(C(=O)CN(CCC(=O)O)S(=O)(=O)c2ccc([N+](=O)[O-])cc2)cc1 | -25.7%
O=C(Nc1ccc(C(=O)O)cc1)/C(=C/c1ccc2c(c1)OCO2)NC(=O)c1cccc(Br)c1 | 7.25%
Cc1cc(C)cc(N(C(=O)c2ccco2)C(C(=O)NC2CCCC2)c2ccncc2)c1 (stereo not shown) | 9.94%
CCOc1ccc(OCCC(=O)N2CCN(S(=O)(=O)c3ccc(F)cc3)CC2)cc1 | -6.61%
CCOC(=O)C1CCN(CC(=O)Nc2ccc(OC)c(Cl)c2)CC1 | -12.5%
CCCN(Cc1nnc(-c2ccccc2Cl)o1)C(=O)c1cccc(S(=O)(=O)N2CCOCC2)c1 | -6.05%
CC(C)C1Nc2ccc(S(N)(=O)=O)cc2C2C=CCC21 (stereo not shown) | 5.89%
CCNCc1cc(Br)c(OCC(=O)Nc2ccccc2)c(OC)c1.Cl | -19.8%
COc1ccc(-c2nnc(SCc3nnc(-c4cccs4)o3)n2CC2CCCO2)cc1 (stereo not shown) | -32%
CCCCn1c(SCC(=O)Nc2ccc3c(c2)CCC3)nc2ccccc2c1=O | -33.6%
CC(=O)n1cc([C@H]2C=C(C(=O)Nc3ccccc3)O[C@@H](OCc3ccc(CO)cc3)C2)c2ccccc21 | -2.85%
COc1ccc(-c2cc(=Nc3ccc(C(=O)O)cc3)c3cc(C)ccc3o2)cc1 | 12.7%
O=C(c1cc(C2CC2)nc2ccccc12)N1N=C(C(F)F)CC1(O)C(F)F (stereo not shown) | -18.3%
N#C/C(=C/c1ccc(F)cc1)S(=O)(=O)c1ccccc1 | 21.3%
O=C(CN1CCN(Cc2ccccc2)CC1)Nc1ccccc1-c1ccccc1 | -89.8%
S=C1NC[C@H](Cc2ccccc2)N1CCCCC1CCCCC1 | 4.71%
CCCCN(C(=O)Cc1ccc(S(=O)(=O)N2CCOCC2)s1)c1c(N)n(CCCC)c(=O)[nH]c1=O | 0.586%
COc1ccc2c(c1)[C@@H]1[C@H](CO2)[C@H](c2ccccc2)[C@]2(C)C(=O)NCC(=O)N12 | 4.48%
CC(NC(=O)c1nn(C)c(=O)c2ccccc12)c1ccc(F)cc1 (stereo not shown) | -3.84%
O=C(Nc1ccccc1-c1ccccc1)c1ccccc1 | 13.2%
CN1CCN(/C=C2\SC(=S)NC2=O)CC1 | 11.6%
